# Measurements reported in the supplement of paper PMC6555819.
# System: PXR:RXRa (NR concentration 270 nM, RXRa partner concentration 90 nM)
# Test: PBM binding z-score (relative to random genomic background probes); higher = stronger binding; sequences stand for … in GC…GCGATTGACAGCGTAGAATGAAGG
# Outline: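 Ligand-free nuclear receptor dimers were applied to custom Agilent 4×180K protein-binding microarrays whose double-stranded probes carried direct-repeat seeds, single-nucleotide variants, half-site ablations and random human genomic background sequences in 34-nt variable regions. Incubation lasted 1 h. Binding z-scores were computed against the random background probes from regression-normalized fluorescence.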
row,Sequence,PBM binding z-score
1,TCAGACAGGTGAAGCTAACTCAGGTACGCAGTCG,0.0875
2,TAGCCTTGGTCATGCGGGCCAGTATAGTGTCGGC,-0.758
3,GTACCAAGGTGAATAGGTCGTTAATGAGTAGGCG,0.664
4,GCTTGTAGATCAACGTTAAGAAAGACTAAGCTAA,-0.51
5,TCTTGTAGATCAAAGGGTAAGAAAGCCGAAGCCT,0.0425
6,GCTGATAGGTCAACTGATGGTCAGCTAAAGCTCG,3
7,CATACAGGGTCAGCTAGGGCAGAGTAGGGACGGC,2.54
8,AGTCAAAGTTCAGGACGATGTAACGTAAAGCACG,2.22
9,TCTAGTTGGTCACGGTGGTCACACACGACGGGTA,0.537
10,CCGACTGGGGCAAGGTTGCCATAACGCACAGCCA,-0.535
11,CCTAGCGGGCCAGGGTCACTCAAGCATTTCGCTT,2.61
12,AGAATGAGGTTGTACGTAGATCAGGGAAGAAAGT,0.252
13,AGAATGAGGTTATACGTACATCAGGGAAGAAAGT,1.28
14,TGGAGTAGGTTAGGGGCATTCAGAATGGCGTCGA,1.18
15,CCTACTGGGCCATTCAGAGGCCATTGATCATATG,-0.174
16,ATATGTAGGTTACGGGTCATTCAGGTTGGTTCGC,4.78
17,TCGAGTAGGTTAGGGGTATTCAGAATGGCGTCGA,0.383
18,CCTAGTTCGTCAAGGTCACACACGCTATAGGTAC,5.38
19,TCTTTTAGTTGATTAGGGCAACCGAAACAGCGGA,0.77
20,GCTAGCAGGGCATTTGGGTCACTCAATGACGGGC,1.06
21,TGAATGAGGTTATAAGATCGGGGAACGTTGCAAA,0.636
22,CGTCCCAGGTCAGAGAGGTCAGTGAATGCCGAGT,5.38
